According to ChEMBL document CHEMBL3988442, “University of Dundee, Small-Polar-MMV Screening Library” (2021):
The whole screen tested about 38,000 compounds, of which about 1,200 (3.2%) showed an effect of 50% or more. The median lay at about -58%. The entries come from a sample that favours strong results as a whole.

These molecules were tested on Plasmodium falciparum (assay: Calibr Malaria Delayed Death Assay SOP). Details: concentration 4.99e-06 (unit not given; other assays of the set use mol/L).
Assay type: functional, organism-based
Parameters: scale not given: in the data most compounds retested in dose-response had high values

Row | SMILES | Percent Effect [%]
1 | CCn1ncnc1CN1CCc2[nH]cnc2C1c1ccccn1 (configuration not stated) | -50.88
2 | O=C1CC(c2ccccc2F)c2c(n(C3CCCC3)[nH]c2=O)N1 (configuration not stated) | -93.23
3 | CCc1nn(C)c(Cl)c1CN1CCCC(c2cc(O)nc(C)n2)C1 (configuration not stated) | 11.23
4 | Cn1c(CN2CCCCCC2)cc(=O)c(O)c1CN1CCCC1 | 59.19
5 | CN1CCN(CC(NCc2cccc(O)c2)c2ccccc2)CC1 (configuration not stated) | -102.1
6 | CCn1c(N)nc2cc(C(=O)NCCc3ccccc3F)cnc21 | -271.4
7 | COc1ccccc1C1(CNc2ccc(C(=O)N(C)C)cn2)CC1 | -78.51
8 | OCCN1CCC(CNCc2cn(-c3ccccc3)nn2)CC1 | -75.43
9 | CN1CCCc2cc(CNC(=O)c3ccncc3)ccc21 | -23.61
10 | CC(=O)Nc1ccc(CNCC(O)c2ccc(C)cc2)cc1 (configuration not stated) | -93.75
11 | O=C(c1cc(F)cc(Cl)c1)N1C[C@@H]2CC[C@H](C1)N(Cc1ccccc1)C2 | -134.7
12 | Cc1nc(CNCC(C)c2nc3ccccc3o2)cs1 (configuration not stated) | -114.5
13 | Cn1cncc1CN1CCC2(CC1)CCN2c1ncccn1 | -81.78
14 | CCOCCN1CCN(CCc2ccc3c(c2)CCO3)CC1 | -44.63
15 | CCc1nc2c(c(C)c(C)n2Cc2cccnc2)c(N)c1C | 18.39
16 | COCCN1CCN(CCCS(=O)(=O)c2ccccc2)CC1C (configuration not stated) | -125.8
17 | OC(CNC1CCOCC1)c1cccc(OCc2ccccc2)c1 (configuration not stated) | 51.28
18 | O=C(O)c1cccc(N2CCC(Oc3cccc(F)c3)CC2)n1 | -36.51
19 | Cc1cccnc1CNCC1(O)CCCN(CC(C)(C)C)C1=O (configuration not stated) | -8.334
20 | O=C(C1CCOC1)N1CCN(Cc2ccncc2)c2ncccc2C1 (configuration not stated) | -72.96
21 | Cn1cc(CN2CCC3(CC2)CCN(C(=O)c2cscn2)C3)cn1.O=C(O)C(F)(F)F | -97.69
22 | Cc1nc(C)c(C)c(N2CCC(O)(c3ccc(F)cc3)CC2)n1 | -9.23
23 | Cc1ccccc1CN1CCC2(CCCN2C(=O)C(C)C)CC1 | -62.94
24 | CCc1cc(C(=O)N2CC[C@@H](c3ccc4ccccc4c3)[C@H](O)C2)[nH]n1 | 17.14
25 | CC(C)c1nc(N2CCC(N3CCCCCC3)CC2)c2cnn(C)c2n1 | 50.67
26 | COc1ccnc(N2CCC(OCCN3CCCCC3)C2)n1 (configuration not stated) | 51.05

Row | SMILES | Percent Effect [%]
27 | N#Cc1cccc(OCCN2CCCC2C(=O)Nc2nccs2)c1 (configuration not stated) | -33.68
28 | CC(=O)N(C)CC(=O)NC(C)c1ccc(OCCC(C)C)cc1 (configuration not stated) | -42.24
29 | O=C(c1scc2c1OCCO2)N1CCOC(Cc2ccc(F)cc2)C1 (configuration not stated) | -16.04
30 | Cc1ncsc1C(=O)NCCNc1ncccn1 | -77.02
31 | COc1c(CNC2(c3ccc(Cl)cc3)CCC2)c(C)nn1C | 58.68
32 | CN(Cc1ccc(N2CCOCC2)cc1)Cc1noc(C(C)(C)C)n1 | -81.05
33 | CCc1nc(CCNC(=O)Nc2cccc(C(=O)NC)c2C)cs1 | -100.3
34 | CC(C)CC(=O)N1CC[C@H]2N(C)CC[C@@]2(C(=O)Nc2cccnc2)CC1.O=C(O)C(F)(F)F.O=C(O)C(F)(F)F | 15.37
35 | Cc1ccc(CN2CCC3(CCCN(C(=O)N(C)C)C3)C2)cc1 (configuration not stated) | -64.1
36 | COc1ccccc1C1(C(=O)NCCN2CCOCC2)CCOCC1 | -173.3
37 | Cc1n[nH]c(C)c1CNC(=O)N1CCCC(Cc2nccn2C)C1 (configuration not stated) | -135.2
38 | CN(C)c1nc(N2CCCC2)nc2c1CCN(Cc1nccn1C)CC2.O=C(O)C(F)(F)F | 3.003
39 | CC(C)Cc1nc(NC(=O)c2cccnc2)n[nH]1 | -46.29
40 | CC1(C)COCCN1C(=O)c1ccc(Cn2cncn2)cc1 | -28.18
41 | Cc1nc(C2CCCN2C(=O)CCOCc2ccccc2)no1 (configuration not stated) | -117.2
42 | NC(=O)N1C[C@H](NC(=O)c2cscn2)[C@@H]2OCCC[C@@H]21 | -29.66
43 | CN(C)S(=O)(=O)N1CCCC(c2cccc(Cc3ccccc3F)n2)C1 (configuration not stated) | -73.25
44 | COc1cc(N2CC[C@@H]3O[C@@H](C(=O)NCCN(C)C)C[C@@H]32)ncn1 | -52.73
45 | Cc1cc(=O)n2nc(Oc3cccc(I)c3)sc2n1 | 55.78
46 | O=C(C(CNCc1cccc(O)c1)c1ccccc1)N1CCOCC1 (configuration not stated) | -54.71
47 | COCCn1cc(CC(=O)Nc2cc(C)n(C)n2)c2ccccc21 | -50.35
48 | CCC(Nc1nc(CCN)nc2ccccc12)c1cccs1 (configuration not stated) | 62.16
49 | Cc1ccc(CNC(=O)C2CCNC(=O)C2)c(OCCC(C)C)c1 (configuration not stated) | -137.1
50 | Cn1cc(CNCCOc2ccc(F)c(F)c2)c(-c2cccnc2)n1 | 53.44
51 | Cc1cc(-c2cc(S(=O)(=O)N3C[C@H](C4CC4)[C@@H](N)C3)c(C)s2)[nH]n1 | 61.47
52 | Cc1ccc(C(=O)Nc2ccc3c(c2)N(C)CCN(C)C3)c(=O)[nH]1 | -25.5
